# Active and inactive are the calls of the source. Unless noted, no rule for the calls is given here.
# Key:
# [1] = system: Wnt5a (protein binding on small-molecule microarray); test: small molecules binding Wnt5a protein – biophysical, small-molecule microarray, 635/667 nm fluorescence, primary screen (AID 1142); conditions: 635 nm fluorescence, higher = more signal;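 also: fluorescence read at 667 nm with signal to noise per printed feature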
# [2] = ATP-based viability of Huh7 replicon cells – cell-based, CellTiter-Glo luminescence, basal, 48 h, cytotoxicity control for HCV replication inhibitor project, primary screen (AID 1143); conditions: higher = more signal, called active from +8 up or from −8 down;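 also: Huh7 hepatoma cells carrying a hepatitis C replication reporter with no stimulus; test concentration not given here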
# [3] = Pseudomonas biofilm growth suppression – PAO1 strain, BacTiter-Glo luminescence, LB-PBS, primary screen (AID 1144); conditions: P. aeruginosa PAO1 biofilm, 12 h, higher = more signal
# [4] = basal CRE-LacZ reporter activity in PC12 – cell-based, unstimulated, primary screen (AID 1145); conditions: no forskolin, luminescence, 4.5 h, higher = more signal, called active from +8 up or from −8 down
# [5] = forskolin-driven CRE-LacZ activity in PC12 – cell-based, CRE-LacZ reporter, forskolin-stimulated, primary screen (AID 1146); conditions: luminescence, 4.5 h, higher = more signal, called active from +8 up or from −8 down;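 also: PC12 cells with 6xCRE LacZ reporter stimulated by forskolin 10 µM; beta-galactosidase reporter signal reflecting CREB driven transcription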
# [6] = molecular target: Streptavidin (Streptomyces avidinii) (UniProt P22629); test: compounds binding control protein streptavidin – biophysical, small-molecule microarray, 635/667 nm fluorescence, artefact control for SMM compound annotation, primary screen (AID 1147); conditions: higher = more signal;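 also: signal reflects streptavidin binding to arrayed compounds as a control protein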
# Chain of Streptavidin (Streptomyces avidinii) (P22629 whole entry, looked up): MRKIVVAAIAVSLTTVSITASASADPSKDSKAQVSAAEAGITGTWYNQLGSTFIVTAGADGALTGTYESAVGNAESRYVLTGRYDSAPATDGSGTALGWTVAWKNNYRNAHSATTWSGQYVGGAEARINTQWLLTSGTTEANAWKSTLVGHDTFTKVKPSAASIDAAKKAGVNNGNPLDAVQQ
# [7] = probe aInhba binding on compound microarray – biochemical, small-molecule microarray, 635/667 nm fluorescence, primary screen (AID 1148); conditions: higher = more signal;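 also: score merges 667nm spot fluorescence with signal-to-noise for antibody binding to printed compounds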
# Torsin-1A (Homo sapiens) [8] = molecular target: Torsin-1A (Homo sapiens) (UniProt O14656); test: TOR1A wild-type binding on microarray – cell lysate, small-molecule microarray, lysate, 635/667 nm, primary screen (AID 1149); conditions: COS7 hTOR1A-WT lysate, 635 nm fluorescence, higher = more signal
# Chain of Torsin-1A (Homo sapiens) (O14656 whole entry, looked up): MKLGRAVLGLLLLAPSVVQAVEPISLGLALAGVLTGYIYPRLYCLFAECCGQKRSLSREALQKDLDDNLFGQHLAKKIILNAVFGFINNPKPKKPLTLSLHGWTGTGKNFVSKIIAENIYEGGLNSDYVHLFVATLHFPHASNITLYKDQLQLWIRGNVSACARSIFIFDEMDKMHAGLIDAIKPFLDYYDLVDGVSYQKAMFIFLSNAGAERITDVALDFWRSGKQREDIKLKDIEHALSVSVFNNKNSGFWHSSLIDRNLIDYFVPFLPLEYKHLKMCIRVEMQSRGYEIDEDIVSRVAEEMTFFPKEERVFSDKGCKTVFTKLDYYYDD
# Torsin-1A (Homo sapiens) [9] = molecular target: Torsin-1A (Homo sapiens) (UniProt O14656); test: torsin A mutant lysate binding on microarrays – cell lysate, small-molecule microarray, COS7 lysate, 635/667 nm fluorescence, primary screen (AID 1150); conditions: COS7 hTOR1A mutant lysate, 635 nm fluorescence, higher = more signal;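 also: score pools 667 nm emission and signal to noise measuring lysate protein binding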
# [10] = system: Sonic hedgehog protein (Shh); test: Sonic hedgehog microarray binding compounds – biochemical, small-molecule microarray, 635/667 nm fluorescence, primary screen (AID 1151); conditions: 635 nm fluorescence, higher = more signal;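 also: Shh protein binding to compounds spotted on small-molecule microarray slides; score combines spot fluorescence intensity with signal-to-noise across triplicate slides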
compound,measurement,setting,value
COc1ccc(C(O)C2C=CC3C(=O)N(c4ccccc4)C(=O)C3N2Nc2ccccc2F)cc1 (stereo not given),composite z-score,[1],0.0178
same,z-score,[2],-0.0475 (inactive)
same,z-score,[3],-0.749 (inactive)
same,z-score,[4],-0.228 (inactive)
same,z-score,[5],0.604 (inactive)
same,composite z-score,[6],0.316
same,composite z-score,[7],1.52
same,composite z-score,Torsin-1A (Homo sapiens) [8],0.216
same,composite z-score,Torsin-1A (Homo sapiens) [9],0.732
same,composite z-score,[10],0.379
CCCCC=C[C@@H](NC(=O)c1ccccc1)c1ccccc1,composite z-score,[1],-0.275
same,z-score,[2],-0.598 (inactive)
same,z-score,[3],-0.287 (inactive)
same,z-score,[4],0.969 (inactive)
same,z-score,[5],1.39 (inactive)
same,composite z-score,[6],1.89
same,composite z-score,[7],0.162
same,composite z-score,Torsin-1A (Homo sapiens) [8],0.128
same,composite z-score,Torsin-1A (Homo sapiens) [9],0.0135
same,composite z-score,[10],-0.863
O=C(CS)NCCCCCCNC(=O)[C@@H]1C[C@@H]2C(=O)NCC(=O)N2[C@@H]1c1ccc(O)cc1,composite z-score,[1],-0.101
same,z-score,[2],-0.534 (inactive)
same,z-score,[3],-1.26 (inactive)
same,z-score,[4],-0.537 (inactive)
same,z-score,[5],-1.57 (inactive)
same,composite z-score,[6],-0.635
same,composite z-score,[7],-0.293
same,composite z-score,Torsin-1A (Homo sapiens) [8],0.397
same,composite z-score,Torsin-1A (Homo sapiens) [9],-0.814
same,composite z-score,[10],0.236
CCOC(=O)C1=CCC(c2ccccc2)N(S(=O)(=O)c2ccc([N+](=O)[O-])cc2)C1 (stereo not given),composite z-score,[1],-0.206
same,z-score,[2],-3.61 (inactive)
same,z-score,[3],0.697 (inactive)
same,z-score,[4],1.23 (inactive)
same,z-score,[5],-0.536 (inactive)
same,composite z-score,[6],0.108
same,composite z-score,[7],-0.128
same,composite z-score,Torsin-1A (Homo sapiens) [8],0.331
same,composite z-score,Torsin-1A (Homo sapiens) [9],0.458
same,composite z-score,[10],0.188
O=C1C[C@@](C(=O)NCc2ccccc2)(c2ccc([N+](=O)[O-])cc2)[C@@H](c2ccc(CO)cc2I)N1CC12CC3CC(CC(C3)C1)C2,composite z-score,[1],0.77
same,z-score,[2],-5.74 (inactive)
same,z-score,[3],-1.67 (inactive)
same,z-score,[4],-0.709 (inactive)
same,z-score,[5],-0.038 (inactive)
same,composite z-score,[6],0.0117
same,composite z-score,[7],-0.246
same,composite z-score,Torsin-1A (Homo sapiens) [8],0.585
same,composite z-score,Torsin-1A (Homo sapiens) [9],0.825
same,composite z-score,[10],2.06
Cc1ccc(S[C@]2(C(=O)NC(C)C)CC(=O)N(Cc3ccccc3Cl)[C@@H]2c2ccc(CO)cc2)cc1,composite z-score,[1],-0.323
same,z-score,[2],-2.67 (inactive)
same,z-score,[3],-0.141 (inactive)
same,z-score,[4],-0.295 (inactive)
same,z-score,[5],0.506 (inactive)
same,composite z-score,[6],-1.03
same,composite z-score,[7],-0.149
same,composite z-score,Torsin-1A (Homo sapiens) [8],-2.93
same,composite z-score,Torsin-1A (Homo sapiens) [9],-1.86
same,composite z-score,[10],-0.761
COc1cc(NN2C(C(O)c3ccc(I)cc3)C=CC3C(=O)N(c4ccccc4)C(=O)C32)cc(OC)c1OC (stereo not given),composite z-score,[1],0.378
same,z-score,[2],-3.44 (inactive)
same,z-score,[3],-1.28 (inactive)
same,z-score,[4],-0.136 (inactive)
same,z-score,[5],0.0938 (inactive)
same,composite z-score,[6],0.901
same,composite z-score,[7],0.233
same,composite z-score,Torsin-1A (Homo sapiens) [8],0.544
same,composite z-score,Torsin-1A (Homo sapiens) [9],0.743
same,composite z-score,[10],0.325
CC(=O)N1CC(C(O)C2C=CC3C(=O)NC(=O)C3N2Nc2ccc(Cl)cc2Cl)c2ccccc21 (stereo not given),composite z-score,[1],-0.0061
same,z-score,[2],-0.0847 (inactive)
same,z-score,[3],-0.651 (inactive)
same,z-score,[4],1.21 (inactive)
same,z-score,[5],-0.584 (inactive)
same,composite z-score,[6],0.543
same,composite z-score,[7],0.16
same,composite z-score,Torsin-1A (Homo sapiens) [8],-0.291
same,composite z-score,Torsin-1A (Homo sapiens) [9],0.545
same,composite z-score,[10],-0.123
CC(C)C[C@@H]1NC(=O)[C@H]2C[C@@H](C(=O)NCCCCCN)[C@@H](c3cccc(OCCO)c3)N2C1=O,composite z-score,[1],-0.0295
same,z-score,[2],-0.707 (inactive)
same,z-score,[3],-0.887 (inactive)
same,z-score,[4],0.273 (inactive)
same,z-score,[5],-0.673 (inactive)
same,composite z-score,[6],-0.174
same,composite z-score,[7],-0.008
same,composite z-score,Torsin-1A (Homo sapiens) [8],0.67
same,composite z-score,Torsin-1A (Homo sapiens) [9],0.207
same,composite z-score,[10],-0.414
O=C1O[C@H](c2ccccc2)[C@H](c2ccccc2)N2[C@H]1[C@@H](C(=O)O)[C@]1(C(=O)Nc3ccc(C#CC4(O)CCCCCC4)cc31)[C@H]2c1ccc(O)cc1,composite z-score,[1],-0.243
same,z-score,[2],-3.06 (inactive)
same,z-score,[3],-2.13 (inactive)
same,z-score,[4],-1.29 (inactive)
same,z-score,[5],-1.14 (inactive)
same,composite z-score,[6],-0.467
same,composite z-score,[7],-0.152
same,composite z-score,Torsin-1A (Homo sapiens) [8],-0.449
same,composite z-score,Torsin-1A (Homo sapiens) [9],0.198
same,composite z-score,[10],-0.335
COc1ccc([Si](C)(C)[C@@H]2[C@@H](CC(=O)N3Cc4ccccc4C[C@H]3CO)O[C@]3(C(=O)N(Cc4ccc(N5CCC5=O)cc4)c4ccccc43)[C@H]2C)cc1,composite z-score,[1],0.159
same,z-score,[2],-3.32 (inactive)
same,z-score,[3],-1.1 (inactive)
same,z-score,[4],0.409 (inactive)
same,z-score,[5],-0.448 (inactive)
same,composite z-score,[6],0.673
same,composite z-score,[7],-0.167
same,composite z-score,Torsin-1A (Homo sapiens) [8],-0.191
same,composite z-score,Torsin-1A (Homo sapiens) [9],0.585
same,composite z-score,[10],1.74
COCCCNC(=O)[C@@]1(c2ccc([N+](=O)[O-])cc2)CC(=O)N(CC23CC4CC(CC(C4)C2)C3)[C@@H]1c1ccc(CO)cc1I,composite z-score,[1],0.582
same,z-score,[2],-5.26 (inactive)
same,z-score,[3],0.142 (inactive)
same,z-score,[4],-0.825 (inactive)
same,z-score,[5],0.372 (inactive)
same,composite z-score,[6],-0.414
same,composite z-score,[7],0.0906
same,composite z-score,Torsin-1A (Homo sapiens) [8],0.676
same,composite z-score,Torsin-1A (Homo sapiens) [9],0.0661
same,composite z-score,[10],0.636
COCCOC(=O)N1C(=O)[C@@]2(c3cc(C#CC4(O)CCCCCC4)ccc31)[C@H](C(=O)N1CCN(c3ncccn3)CC1)[C@H]1C(=O)O[C@H](c3ccccc3)[C@H](c3ccccc3)N1[C@@H]2c1ccccc1OCCO,composite z-score,[1],0.329
same,z-score,[2],-2.56 (inactive)
same,z-score,[3],0.884 (inactive)
same,z-score,[4],0.204 (inactive)
same,z-score,[5],1.22 (inactive)
same,composite z-score,[6],0.0715
same,composite z-score,[7],0.258
same,composite z-score,Torsin-1A (Homo sapiens) [8],0.835
same,composite z-score,Torsin-1A (Homo sapiens) [9],0.577
same,composite z-score,[10],1.52
CN1C(=O)C2C=CC(C(O)c3ccc(F)cc3)N(NC(=O)OC(C)(C)C)C2C1=O (stereo not given),composite z-score,[1],0.155
same,z-score,[2],-0.134 (inactive)
same,z-score,[3],0.193 (inactive)
same,z-score,[4],0.436 (inactive)
same,z-score,[5],0.84 (inactive)
same,composite z-score,[6],1.43
same,composite z-score,[7],0.0705
same,composite z-score,Torsin-1A (Homo sapiens) [8],0.0284
same,composite z-score,Torsin-1A (Homo sapiens) [9],-0.0455
same,composite z-score,[10],-0.761
COCCOC(=O)N1C(=O)[C@@]2(c3cc(C#CCC(C(=O)OC)C(=O)OC)ccc31)[C@H](c1ccc(OCCO)cc1)N1[C@H](c3ccccc3)[C@H](c3ccccc3)OC(=O)[C@H]1[C@@H]2C(=O)Nc1nc2ccccc2s1,composite z-score,[1],0.0015
same,z-score,[2],-1.79 (inactive)
same,z-score,[3],-0.45 (inactive)
same,z-score,[4],0.0384 (inactive)
same,z-score,[5],0.282 (inactive)
same,composite z-score,[6],0.067
same,composite z-score,[7],-0.101
same,composite z-score,Torsin-1A (Homo sapiens) [8],0.212
same,composite z-score,Torsin-1A (Homo sapiens) [9],0.264
same,composite z-score,[10],1.6

# Source: PubChem BioAssay
